# Test results from PMC3218832.
# How the values were obtained:
# Assay in all cases: protein binding microarray; high values mean tight binding
# Conditions in all cases: dsDNA, one strand shown
# RELARELA (p65 homodimer) = RELARELA (p65 homodimer) (Homo sapiens, UniProt Q04206 1-307)
# p50p50 homodimer = p50p50 homodimer (Homo sapiens, UniProt P19838 7-356)
# p52p52 homodimer = biological target: T1, p52p52 homodimer (Homo sapiens, UniProt Q00653 4-332)
# T1 sequence: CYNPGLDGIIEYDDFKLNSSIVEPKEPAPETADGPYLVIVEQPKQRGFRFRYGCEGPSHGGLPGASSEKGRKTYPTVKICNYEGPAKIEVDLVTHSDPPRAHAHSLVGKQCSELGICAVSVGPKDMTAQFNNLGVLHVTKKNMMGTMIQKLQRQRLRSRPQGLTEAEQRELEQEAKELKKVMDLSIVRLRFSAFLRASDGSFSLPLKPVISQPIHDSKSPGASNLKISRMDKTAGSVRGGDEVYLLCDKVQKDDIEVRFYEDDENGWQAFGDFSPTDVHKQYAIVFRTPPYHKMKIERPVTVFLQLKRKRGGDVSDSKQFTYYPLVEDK
# [1] = biological target: RELA (p65) subunit of heterodimer;p50 subunit (Homo sapiens;Homo sapiens, UniProt Q04206;P19838 1-307;7-356)
# [2] = biological target: RELA (p65) subunit of heterodimer;p52 subunit (Homo sapiens;Homo sapiens, UniProt Q04206;Q00653 1-307;4-332)
# RELB subunit;p50 subunit = RELB subunit;p50 subunit (Homo sapiens;Homo sapiens, UniProt Q01201;P19838 120-401;7-356)
# RELB subunit;p52 subunit = biological target: T2, RELB subunit;p52 subunit (Homo sapiens;Homo sapiens, UniProt Q01201;Q00653 120-401;4-332)
# T2 sequence 1: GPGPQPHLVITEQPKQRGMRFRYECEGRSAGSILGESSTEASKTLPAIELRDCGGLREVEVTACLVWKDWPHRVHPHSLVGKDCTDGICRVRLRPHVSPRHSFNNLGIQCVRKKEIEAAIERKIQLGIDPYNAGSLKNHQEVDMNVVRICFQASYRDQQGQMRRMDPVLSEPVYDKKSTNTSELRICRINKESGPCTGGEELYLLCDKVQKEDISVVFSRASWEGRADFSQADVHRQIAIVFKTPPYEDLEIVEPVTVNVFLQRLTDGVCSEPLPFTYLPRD
# T2 sequence 2: T1 sequence
# [3] = biological target: C-Rel subunit;p50 subunit (Homo sapiens;Homo sapiens, UniProt Q04864;P19838 1-285;7-356)
# [4] = biological target: T3, C-Rel subunit;p52 subunit (Homo sapiens;Homo sapiens, UniProt Q04864;Q00653 1-285;4-332)
# T3 sequence 1: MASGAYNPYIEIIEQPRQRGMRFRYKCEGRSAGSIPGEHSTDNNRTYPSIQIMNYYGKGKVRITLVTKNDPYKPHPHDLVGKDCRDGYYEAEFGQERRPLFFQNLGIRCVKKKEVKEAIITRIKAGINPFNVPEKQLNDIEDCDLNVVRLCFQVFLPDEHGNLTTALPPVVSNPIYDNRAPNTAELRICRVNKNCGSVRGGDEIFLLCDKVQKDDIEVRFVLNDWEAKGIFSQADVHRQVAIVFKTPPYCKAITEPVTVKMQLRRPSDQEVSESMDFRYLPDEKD
# T3 sequence 2: T1 sequence
# Chain of RELARELA (p65 homodimer) (Q04206 1-307): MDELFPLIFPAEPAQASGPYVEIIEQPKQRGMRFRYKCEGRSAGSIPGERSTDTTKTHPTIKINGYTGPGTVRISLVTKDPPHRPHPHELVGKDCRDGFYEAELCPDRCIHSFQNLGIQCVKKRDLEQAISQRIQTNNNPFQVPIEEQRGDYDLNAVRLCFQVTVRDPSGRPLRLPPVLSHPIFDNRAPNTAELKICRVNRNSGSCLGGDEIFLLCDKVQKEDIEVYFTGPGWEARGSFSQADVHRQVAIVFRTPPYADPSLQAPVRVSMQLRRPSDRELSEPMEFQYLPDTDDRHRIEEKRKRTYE
# Chain of RELA (p65) subunit of heterodimer;p50 subunit (Q04206 1-307, chain 1 of 2): as the sequence (Q04206 1-307) above
# Chain of RELA (p65) subunit of heterodimer;p50 subunit (P19838 7-356, chain 2 of 2): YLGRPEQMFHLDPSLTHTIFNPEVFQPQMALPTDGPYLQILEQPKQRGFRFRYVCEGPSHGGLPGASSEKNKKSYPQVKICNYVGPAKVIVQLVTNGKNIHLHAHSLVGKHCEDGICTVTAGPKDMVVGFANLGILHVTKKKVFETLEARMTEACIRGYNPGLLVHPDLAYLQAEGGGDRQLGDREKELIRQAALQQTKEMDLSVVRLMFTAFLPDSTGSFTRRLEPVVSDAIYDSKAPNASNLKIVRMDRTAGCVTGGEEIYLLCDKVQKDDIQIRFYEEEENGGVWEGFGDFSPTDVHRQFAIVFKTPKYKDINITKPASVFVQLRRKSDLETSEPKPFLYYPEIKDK
# Chain of p50p50 homodimer (P19838 7-356): as the sequence (P19838 7-356, chain 2 of 2) above
Sequence,binding signal (RELARELA (p65 homodimer)) [z-score],binding signal (p50p50 homodimer) [z-score],binding signal (p52p52 homodimer) [z-score],binding signal [1] [z-score],binding signal [2] [z-score],binding signal (RELB subunit;p50 subunit) [z-score],binding signal (RELB subunit;p52 subunit) [z-score],binding signal [3] [z-score],binding signal [4] [z-score]
GGGGAATTCCC,4.86,2.07,3.41,3.6,3.73,3.87,3.85,3.14,4.19
CGGGACCCCCT,-0.322,1.2,0.855,1.01,0.923,1.13,1.36,0.895,0.632
CGGAAATCCCT,2.44,1.09,1.3,1.35,1.25,0.939,1.47,1.21,1.56
CAAGGGGTCCT,-0.5,-0.988,-0.106,-1.06,-0.546,-0.595,-0.354,-0.859,-0.486
CGGTATGTCCT,0.15,-0.81,-0.37,-0.663,-0.702,-0.895,-0.675,-0.815,-0.489
CAATTTATCCT,-0.0381,-0.676,-0.566,-0.744,-0.71,-0.801,-0.64,-1.1,-0.673
CAATAACTCCC,0.145,0.702,0.0211,0.38,-0.231,0.426,-0.00688,0.223,-0.12
AAAGTTGCCCC,1,0.606,0.147,0.949,0.337,0.677,0.595,1.26,0.617
GAAATGCTCCC,-0.193,-0.556,-0.401,-0.482,-0.537,-0.542,-0.819,-0.726,-0.598
GAAAGACCCCC,-0.269,0.985,0.754,1.12,1.17,0.92,1.03,0.485,0.846
CAGATAGCCCT,-0.575,-1.02,-0.544,-0.662,-0.763,-0.804,-0.675,-1.23,-0.828
AGATTACTCCT,-0.0935,-1.24,-0.548,-0.691,-0.875,-1.01,-0.843,-1.01,-0.848
CAGAATACCCT,0,1.12,0.546,0.635,0.477,0.743,0.882,0.496,0.421
AAATGAGTCCT,-0.142,-1.04,-0.602,-0.991,-0.866,-0.889,-0.596,-1.08,-0.769
CAAGAGATCCT,-0.295,-1.92,-0.611,-1.27,-1.22,-0.959,-0.999,-1.42,-1.16
